Results published in PubChem BioAssay (EPA / NIEHS).
More than one record can exist for a structure, and the calls need not agree. Activity calls are given as the source filed them. How the source made its calls: active means hit-call score of the fitted dose curve at least 0.9, where 1 is the maximum; inactive means score below 0.9.

Legend:
Conditions in all cases: mRNA level, 48 h; actives raise or lower the signal
[1] = read-out: Interleukin 6 Receptor (IL6R), IL6R (gene 3570); assay: LTEA_HepaRG_IL6R: Life Technologies and Expression Analysis (LTEA) Assay for Interleukin 6 Receptor (IL6R) using HepaRG (AID 2283510);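 on AC50: differentiated human HepaRG liver cells in serum-free induction medium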
In short: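 IL6R transcript level by qRT-PCR after 48 h chemical exposure (8-point, half-log, max 100 uM, 0.5% DMSO vehicle) of HepaRG cells in serum-free induction medium. Normalized to three housekeeping genes; curves fitted in both directions relative to DMSO.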

[2] = read-out: Potassium channel subfamily K member 1 (KCNK1), KCNK1 (gene 3775); assay: LTEA_HepaRG_KCNK1: Life Technologies and Expression Analysis (LTEA) Assay for Potassium channel subfamily K member 1 (KCNK1) using HepaRG (AID 2283511)
In short: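 KCNK1 transcript measured by TaqMan qRT-PCR against three housekeeping genes, after HepaRG cells were treated 48 h with eight half-log concentrations (top 100 uM, 0.5% DMSO). Curves fitted bidirectionally relative to vehicle.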

[3] = read-out: Keratin 19 (KRT19), KRT19 (gene 3880); assay: LTEA_HepaRG_KRT19: Life Technologies and Expression Analysis (LTEA) Assay for Keratin 19 (KRT19) using HepaRG (AID 2283512)
In short: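 HepaRG, 48 h chemical exposure, 8-pt half-log CRC from 100 uM, 0.5% DMSO vehicle, duplicates. Readout: TaqMan qRT-PCR of KRT19 mRNA, housekeeping-normalized (ACTB/GAPDH/POLR2A). Bidirectional fit vs DMSO baseline.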

[4] = read-out: JUN Transcription Factor, JUN (gene 3725); assay: LTEA_HepaRG_JUN: Life Technologies and Expression Analysis (LTEA) Assay for JUN Transcription Factor using HepaRG (AID 2283513)
In short: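 mRNA measured by TaqMan qRT-PCR after 48 h chemical exposure of HepaRG cultures; normalization to three housekeeping genes. Duplicate eight-point half-log curves from 100 uM in 0.5% DMSO; gain or loss fitted against DMSO baseline.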

[5] = read-out: Lipase C (LIPC), LIPC (gene 3990); assay: LTEA_HepaRG_LIPC: Life Technologies and Expression Analysis (LTEA) Assay for Lipase C (LIPC) using HepaRG (AID 2283514)
In short: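 LIPC expression was quantified by qRT-PCR against three housekeeping genes (ACTB, GAPDH, POLR2A). Differentiated human HepaRG cells received eight half-log doses (top 100 uM, 0.5% DMSO) in duplicate for 48 h; fitting bidirectional relative to DMSO.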

[6] = read-out: Lipoprotein lipase (LPL), LPL (gene 4023); assay: LTEA_HepaRG_LPL: Life Technologies and Expression Analysis (LTEA) Assay for Lipoprotein lipase (LPL) using HepaRG (AID 2283515)
In short: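 LPL transcript levels quantified by TaqMan qRT-PCR against three housekeeping genes after 48 h chemical treatment of HepaRG cells. Eight-point half-log series from 100 uM in 0.5% DMSO, tested in duplicate; bidirectional fitting versus vehicle.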

[7] = read-out: MicroRNA 122 (MIR122), gene 406906; assay: LTEA_HepaRG_MIR122: Life Technologies and Expression Analysis (LTEA) Assay for MicroRNA 122 (MIR122) using HepaRG (AID 2283516); further: the transcript read is the microRNA miR-122
In short: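 Expression measured by microfluidic qRT-PCR with three housekeeping genes for normalisation, after 48 h treatment of HepaRG cultures. Eight concentrations (top 100 uM, half-log steps, 0.5% DMSO vehicle) in duplicate; gain or loss fitted relative to vehicle.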

[8] = read-out: matrix metalloproteinase-10 (MMP10), MMP10 (gene 4319); assay: LTEA_HepaRG_MMP10: Life Technologies and Expression Analysis (LTEA) Assay for matrix metalloproteinase-10 (MMP10) using HepaRG (AID 2283517)
In short: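 Expression measured by TaqMan qRT-PCR with ACTB/GAPDH/POLR2A normalisation after 48 h chemical exposure of HepaRG cells. Eight half-log concentrations, top 100 uM, 0.5% DMSO vehicle, duplicates; gain or loss fitted against vehicle.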

MYC, MYC (gene 4609) = assay: LTEA_HepaRG_MYC: Life Technologies and Expression Analysis (LTEA) Assay for MYC using HepaRG (AID 2283518)
In short: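 qRT-PCR read-out of MYC transcript (Fluidigm TaqMan, housekeeping-normalized) after 48 h chemical exposure of HepaRG cells; eight concentrations, top 100 uM, half-log steps. Bidirectional curve fitting against 0.5% DMSO vehicle baseline.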

[9] = read-out: Paternally Expressed 10 (PEG10), PEG10 (gene 23089); assay: LTEA_HepaRG_PEG10: Life Technologies and Expression Analysis (LTEA) Assay for Paternally Expressed 10 (PEG10) using HepaRG (AID 2283520);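 on AC50: differentiated HepaRG human liver cells in serum-free induction medium with 0.5% DMSO; PEG10 transcript by qRT-PCR normalised to ACTB GAPDH and POLR2A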
In short: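 PEG10 transcript measured by Fluidigm qRT-PCR, normalized to three housekeeping genes, in HepaRG cells treated 48 h (highest 100 uM, half-log steps, 0.5% DMSO vehicle). Cells plated 48 h before switching to serum-free induction medium.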

Measured: AC50

CCOP(=S)(OCC)Oc1nc(Cl)c(Cl)cc1Cl
inactive: all assays above

C[C@]12CCC(=O)C[C@@H]1CC[C@@H]1[C@@H]2CC[C@]2(C)[C@@H](O)CC[C@@H]12
active: [9] 50 µM
inactive: all other assays above

O=C(O)C(F)(F)C(F)(F)C(F)(F)C(F)(F)C(F)(F)C(F)(F)F
inactive: all assays above

COc1cc(-c2ccc(N)c(OC)c2)ccc1N
active: [3] 42.3 µM | [4] 50 µM | [5] 50 µM | [7] 79.7 µM | MYC, MYC (gene 4609) 50 µM | [9] 50 µM
inactive: [1] | [2] | [3] | [4] | [5] | [6] | [7] | [8] | MYC, MYC (gene 4609)

CC(C)(OO)c1ccccc1
inactive: all assays above

O=c1[nH]c(=O)[nH]c(=O)[nH]1
inactive: all assays above

O=C(O)C(F)(F)C(F)(F)C(F)(F)C(F)(F)C(F)(F)C(F)(F)C(F)(F)C(F)(F)C(F)(F)C(F)(F)F
active: [1] 47.8 µM | [6] 47.8 µM
not listed: [7]
inactive: all other assays above

O=C1C2(Cl)C3(Cl)C4(Cl)C(Cl)(Cl)C5(Cl)C3(Cl)C1(Cl)C5(Cl)C24Cl (centres undefined)
inactive: [2] | [5]
active: [1] 90.8 µM | [3] 93.5 µM | [4] 91.1 µM | [6] 91.9 µM | [7] 93.8 µM | [8] 88.8 µM | MYC, MYC (gene 4609) 24.9 µM | [9] 93.4 µM

CN(C)N=O
inactive: all assays above

CC(C)(c1ccccc1)c1ccc(O)c(C(C)(C)c2ccccc2)c1
active: [5] 61.7 µM | [7] 78 µM | MYC, MYC (gene 4609) 50 µM
inactive: all other assays above

O=C(O)C(Cl)(Cl)Cl
inactive: [1] | [2] | [3] | [4] | [5] | [6] | [7] | [8] | MYC, MYC (gene 4609) | [9]
active: [6] 9.92 µM

C=C(C)C(=O)[O][Sn]([CH2]CCC)([CH2]CCC)[CH2]CCC
active: [4] 6.54 µM | [5] 2.37 µM | [6] 6.44 µM | MYC, MYC (gene 4609) 2.77 µM
inactive: all other assays above

O=C(Nc1ccc2[nH]ccc2c1)c1cc2cc(F)ccc2n1Cc1cccc(F)c1
active: [1] 89.5 µM | [3] 50 µM | [4] 50 µM | [5] 59.7 µM | [6] 19.9 µM | [7] 24.9 µM | [8] 29 µM | MYC, MYC (gene 4609) 15.7 µM | [9] 50 µM
inactive: [2]

CCCCCCCCc1ccc(O)cc1
inactive: all assays above

C[C@@H]1C[C@@H]([C@H](O)CC2CC(=O)NC(=O)C2)C(=O)[C@@H](C)C1
active: [2] 12.2 µM | [3] 12.5 µM | [4] 30 µM | [5] 20 µM | [6] 92.2 µM | [7] 10.6 µM | MYC, MYC (gene 4609) 13.9 µM | [9] 2.39 µM
inactive: [1] | [8]

NC(=O)O
inactive: all assays above

Cn1sc(Cl)cc1=O
inactive: all assays above

O=[N+]([O-])c1ccc(O)c([N+](=O)[O-])c1
active: [1] 17.7 µM | [5] 12 µM | [7] 23.1 µM | MYC, MYC (gene 4609) 89.6 µM | [9] 13.2 µM
inactive: [2] | [3] | [4] | [6] | [8]

Oc1cccc2cccnc12
inactive: all assays above

ClCC(Cl)CCl
inactive: all assays above

CCC(=O)C(CC(C)N(C)C)(c1ccccc1)c1ccccc1 (centres undefined)
active: [3] 18.9 µM | [9] 26.3 µM
inactive: all other assays above

CC(=O)[O][Hg][c]1ccccc1
inactive: [2] | [5] | [7]
active: [1] 20.6 µM | [3] 4.54 µM | [4] 12.7 µM | [6] 29.3 µM | [8] 15.8 µM | MYC, MYC (gene 4609) 24.2 µM | [9] 50 µM

ClC1(Cl)C2(Cl)C3(Cl)C4(Cl)C(Cl)(Cl)C5(Cl)C3(Cl)C1(Cl)C5(Cl)C24Cl (centres undefined)
inactive: all assays above

CCN1CCC2(CC1)COc1cc3c(cc12)N(C(=O)c1ccc(-c2ccc(-c4nnc(C)o4)cc2C)cc1)CC3
inactive: [3] | [5] | [7] | MYC, MYC (gene 4609)
active: [1] 31.8 µM | [2] 29.3 µM | [4] 18.2 µM | [6] 32.7 µM | [8] 76.1 µM | [9] 15.6 µM

C=CC(=O)OCCCCCC(C)C
inactive: all assays above

CC(C)(C)CC(C)(C)c1ccc(O)cc1
active: [3] 25.9 µM
inactive: all other assays above

Cc1ccccc1N
inactive: all assays above

CCOP(=S)(OCC)SCSP(=S)(OCC)OCC
active: [1] 0.064 µM | MYC, MYC (gene 4609) 0.09 µM
inactive: all other assays above

CC12CC1(C)C(=O)N(c1cc(Cl)cc(Cl)c1)C2=O (centres undefined)
active: [9] 10.3 µM
inactive: all other assays above

CCC(C)(C)c1ccc(O)c(C(C)(C)CC)c1
inactive: all assays above

CC(C)(C)c1cc(O)ccc1O
not listed: [2]
inactive: all other assays above
